Screens as filed in PubChem.
ST2 IL33 inh – IL1RL1 inhibition. AlphaLISA ST2-Fc/biotin-IL-33 interaction, 1 h. inhibition, % for hits at 17 µM. actives 2.3% (n = 78,000). AID 1259354; in the data active = inhibition above about 30%
Target sequence (Q01638 whole entry, looked up): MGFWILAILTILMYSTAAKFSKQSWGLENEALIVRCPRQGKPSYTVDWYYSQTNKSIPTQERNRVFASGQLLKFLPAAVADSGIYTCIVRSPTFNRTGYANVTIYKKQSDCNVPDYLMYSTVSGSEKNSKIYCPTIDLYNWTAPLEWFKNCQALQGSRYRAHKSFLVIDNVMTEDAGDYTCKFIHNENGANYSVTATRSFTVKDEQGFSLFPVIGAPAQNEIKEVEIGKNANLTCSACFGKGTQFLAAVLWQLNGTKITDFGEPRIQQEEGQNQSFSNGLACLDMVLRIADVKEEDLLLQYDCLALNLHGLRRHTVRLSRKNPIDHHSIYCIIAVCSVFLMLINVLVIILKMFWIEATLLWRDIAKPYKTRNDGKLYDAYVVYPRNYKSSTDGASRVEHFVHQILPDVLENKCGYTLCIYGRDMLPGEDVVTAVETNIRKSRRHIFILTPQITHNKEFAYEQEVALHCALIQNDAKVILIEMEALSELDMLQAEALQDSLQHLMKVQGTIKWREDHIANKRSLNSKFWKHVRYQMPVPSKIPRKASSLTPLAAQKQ
Numbers without * were called inactive. The entries come from a sample that favours hits as a whole.

Results for Cc1ccccc1Cn1c(NCc2ccco2)nc2c1c(=O)n(C)c(=O)n2C ?
ST2 IL33 inh: inactive

How did CC1=C(C(=O)OC2CCCCC2)C(c2ccc(Cl)cc2Cl)n2nnnc2N1 (stereo not drawn) do in these assays?
ST2 IL33 inh: inactive

How did CC(=O)N1CCCC1c1ccc(C(=O)NCCC2=CCCCC2)s1 (stereo not drawn) do in these assays?
ST2 IL33 inh: inactive

How did CCOc1ccc(/C=c2\sc3n(c2=O)CN(c2ccc4c(c2)OCO4)CN=3)cc1 do in these assays?
ST2 IL33 inh: 31%*

How did O=C1C(=C(O)c2ccccc2)NS(=O)(=O)c2ccccc21 do in these assays?
ST2 IL33 inh: inactive

Results for Cc1ccc(-c2csc(/C(C#N)=C\c3ccc(C)o3)n2)cc1 ?
ST2 IL33 inh: 51%*

How did Cc1nnc(SCCn2c(N3CCCC(C)C3)nc3c2c(=O)n(C)c(=O)n3C)s1 (stereo not drawn) do in these assays?
ST2 IL33 inh: inactive

How did CCOC(=O)C1=C(C)NC2=C(C(=O)c3ccccc32)C1c1ccc(C)cc1 (stereo not drawn) do in these assays?
ST2 IL33 inh: inactive

What do the screens show for `COc1ccc(O)c(C=Nc2c(C)n(C)n(-c3ccccc3)c2=O)c1`?
ST2 IL33 inh: inactive

Results for COc1ccc2cc(C(=O)Nc3ccccc3)c(=Nc3ccc(C#N)cc3)oc2c1 ?
ST2 IL33 inh: inactive

What do the screens show for `Cc1ccccc1NCN1C(=O)C2C3C=CC(C3)C2C1=O` (stereo not drawn)?
ST2 IL33 inh: inactive

What do the screens show for `O=C(Cn1nnc(-c2ccccc2Cl)n1)N1CCOCC1`?
ST2 IL33 inh: inactive

How did CCN(C1CCCCC1)S(=O)(=O)c1ccc(OC)c(OC)c1 do in these assays?
ST2 IL33 inh: inactive

How did COc1ccc(Nc2cc(C)nc(Nc3ccc(NC(=O)CC4CCCC4)cc3)n2)cc1 do in these assays?
ST2 IL33 inh: 30%*

How did COc1ccc(CCN(C)C2CCCN(C(=O)c3cc(C(C)C)no3)C2)cc1OC (stereo not drawn) do in these assays?
ST2 IL33 inh: inactive

Results for CC(C)(C)n1cnc2cc(NCc3ccc(Cl)cc3Cl)ccc21 ?
ST2 IL33 inh: inactive

What do the screens show for `COc1ccccc1NC(=O)C(=O)NCC1COc2ccccc2O1` (stereo not drawn)?
ST2 IL33 inh: inactive

How did COc1ccc2cc3cc(C(=O)Nc4cccc(C#N)c4)sc3nc2c1 do in these assays?
ST2 IL33 inh: inactive

What do the screens show for `COc1cccc(C(=O)Nc2c(-c3ccccc3)nc3ccccn23)c1OC`?
ST2 IL33 inh: inactive

Results for Cc1cc(N2CCCC2)nc(N2CCN(S(=O)(=O)c3cc(C)c(C)cc3C)CC2)n1 ?
ST2 IL33 inh: inactive

What do the screens show for `O=[N+]([O-])c1ccc(N2CCCC2)cc1NCC1CCCO1` (stereo not drawn)?
ST2 IL33 inh: 30%*

What do the screens show for `CCOc1ccc(/C=c2\sc3n(c2=O)CN(c2cccc(C(C)=O)c2)CN=3)cc1`?
ST2 IL33 inh: 31%*

What do the screens show for `Cc1ccc(N2CCCS2(=O)=O)cc1NC(=O)COc1ccc(F)cc1`?
ST2 IL33 inh: inactive

Results for CN1C[C@@H](NC(=O)C2CCCCC2)C[C@H]1c1nc(-c2ccccc2)no1 ?
ST2 IL33 inh: inactive

What do the screens show for `COc1ccc(-c2noc([C@@H]3C[C@H](NC(=O)CCC(=O)O)CN3C)n2)cc1`?
ST2 IL33 inh: 30%*

Results for O=C(Cc1ccccc1)N(c1ccccc1)c1ccccc1 ?
ST2 IL33 inh: inactive

What do the screens show for `COc1cccc(C2CCN2C(=O)CC(=O)Nc2ccc(C)cc2)c1` (stereo not drawn)?
ST2 IL33 inh: 31%*

Results for COc1ccc(NC(=O)c2ccc(Br)cc2)c([N+](=O)[O-])c1 ?
ST2 IL33 inh: inactive

Results for COc1ccc(-n2nc3c(c2NC(=O)c2c(F)cccc2F)CS(=O)C3)cc1 (stereo not drawn) ?
ST2 IL33 inh: inactive

What do the screens show for `CC(=O)OC1(c2ccccn2)COc2ccccc2O1` (stereo not drawn)?
ST2 IL33 inh: inactive

What do the screens show for `CC1=C(C(=O)Nc2cc(C)ccn2)C(c2ccc(C)cc2)C2=C(CC(C)(C)CC2=O)N1` (stereo not drawn)?
ST2 IL33 inh: inactive

How did CCN1C(=O)/C(=C2\SC(N)=NC2=O)c2cc(Br)ccc21 do in these assays?
ST2 IL33 inh: inactive

Results for Cc1cc([N+](=O)[O-])nn1CCCC(=O)Nc1sc2c(c1C(N)=O)CCC(C)C2 (stereo not drawn) ?
ST2 IL33 inh: inactive

What do the screens show for `CCOc1ccc(NC(=O)c2coc(=O)c3ccccc23)cc1`?
ST2 IL33 inh: inactive

How did O=C(O)CN=C(NS(=O)(=O)c1ccccc1)c1ccccc1 do in these assays?
ST2 IL33 inh: 38%*

How did CN1CCC(Cc2noc(CCc3nc(Cl)n[nH]3)n2)CC1 do in these assays?
ST2 IL33 inh: inactive

How did Cc1ccc(C(=O)Nc2c(C)n(C)n(-c3ccccc3)c2=O)cc1C do in these assays?
ST2 IL33 inh: inactive

How did NC(=O)c1ccccc1NC(=O)CCC1CCCCC1 do in these assays?
ST2 IL33 inh: inactive

How did CC(=O)Oc1ccc2c(=O)c(Oc3ccccc3)coc2c1 do in these assays?
ST2 IL33 inh: inactive

How did CC1(C)O[C@@H]2[C@H](O1)[C@@H](CSC#N)O[C@H]2n1cnc2c(=O)[nH]cnc21 do in these assays?
ST2 IL33 inh: inactive

Results for O=C(NC1CC(=O)N(c2ccccc2)C1)c1cccc(Br)c1 (stereo not drawn) ?
ST2 IL33 inh: inactive

How did COc1ccc(CCNc2oc(COc3ccccc3C)nc2C#N)cc1OC do in these assays?
ST2 IL33 inh: 38%*
